The results in this text go back to PubChem BioAssay.

Assay [1] concerns Aerobactin synthetase IucA (Klebsiella pneumoniae). The assay can be described thus: inhibition of K. pneumoniae IucA enzyme – biochemical, Tocris library, absorbance (AID 1345561; call rule not given here;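 also: 100% = enzyme without compound and 0% = no enzyme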). The conditions noted are these: purified IucA enzyme assay, absorbance (OD) read-out; stronger effect = lower value;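 tested at 8 µM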.
Assay [2] is described as follows: viability loss with induced miR-34 in A549 – imaging, A549 dox-inducible miR-34, nuclei and caspase counts, primary screen (AID 1347080;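 active = compounds whose cell count with miR-34 switched on is under 0.7 times the count with it off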). To be noted: A549 miR-34 inducible, Hoechst nuclei count, 48 h.
Assay [3] can be described thus: galactose survival enhancers in mitochondrial complex I cybrids – cell-based, galactose medium, ATP luminescence, primary screen (AID 1645843).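 Also: positive z means more ATP and so rescue of galactose-driven cybrid death.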 To be noted: complex I mutant cybrid cells, 72 h, stronger effect = higher value.
[4] abbreviates: stronger effect = lower value, cell number ratio, induced over uninduced.
Where [5] appears, read: measured here: relative caspase fold change +Dox/-Dox.
Where [6] appears, read: measured here: total cells with miR-34 induction, stronger effect = lower value.
Setting [7] is: measured here: total cells without miR-34 induction.

Active and inactive are the calls of the source.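 The calls were made as follows, unless noted: active = z-score of at least 1.8 in each of two replicates, scored against plate mean and spread of sample wells; inactive = the rest.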

One may read the remaining activity as the signal under treatment as a percentage of the control signal.

For `CN1C[C@H]2c3ccccc3Oc3ccc(Cl)cc3[C@@H]2C1` (racemic), the remaining activity in assay [1] is 109% (inactive). Further, the fold change in assay [2] (setting [4]) was 0.868 (inactive); in assay [2] (setting [5]) it was 2.03. The cell count in assay [2] (setting [6]) was determined as 5560; in assay [2] (setting [7]), 6410. For the same molecule, the z-score in assay [3] was -0.745 (inactive).
On to `O=C1c2ccccc2C(Cc2ccncc2)(Cc2ccncc2)c2ccccc21`, for which the remaining activity in assay [1] is 107% (inactive). The fold change is 0.992 (inactive) in assay [2] (setting [4]) and 1.04 in assay [2] (setting [5]). The cell count in assay [2] (setting [6]) came to 7700; in assay [2] (setting [7]), 7770. Further, the z-score in assay [3] is -0.13 (inactive).
Turning to `Cc1cc(C)c(N(Cc2ccccc2)S(=O)(=O)c2ccc(OCCNC(=O)c3cc4ccccc4o3)cc2)c(C(=O)NO)c1`, in assay [1], the remaining activity is 101% (inactive). The values for the fold change in assay [2] (setting [4]) and in assay [2] (setting [5]) were 0.895 (inactive) and 0.617, respectively. The figures for the cell count in assay [2] (setting [6]) and in assay [2] (setting [7]) were 2050 and 2290, respectively. Also, the z-score in assay [3] was -0.695 (inactive).
Turning to `CN(N=O)C(=O)N[C@H]1C(O)O[C@H](CO)[C@@H](O)[C@@H]1O` (some centres undefined), the remaining activity in assay [1] is 111% (inactive). In addition, the results for the fold change in assay [2] (setting [4]) and in assay [2] (setting [5]) were 0.958 (inactive) and 0.621, respectively. Further, the cell count was 8770 in assay [2] (setting [6]) and 9160 in assay [2] (setting [7]). Also, the z-score in assay [3] was -0.2 (inactive).
Take `CCCOc1ccc(Br)cc1-c1cc(-c2ccc(Cl)cc2)[nH]c1-c1ccncc1`: the remaining activity in assay [1] was 102% (inactive). Moreover, the fold change was 0.969 (inactive) in assay [2] (setting [4]) and 1.19 in assay [2] (setting [5]). The cell count in assay [2] (setting [6]) stood at 8200; in assay [2] (setting [7]), 8460. For the same molecule, the z-score in assay [3] is 0.1 (inactive).
Turning to `CNC(=O)[C@@H](Cc1ccccc1)N(C)C(=O)[C@@H](Cc1ccc2ccccc2c1)N(C)C(=O)/C=C/CC(C)(C)N`, the remaining activity in assay [1] is 99.8% (inactive). The fold change in assay [2] (setting [4]) is 1 (inactive); in assay [2] (setting [5]), 0.957. For the same molecule, the figures for the cell count in assay [2] (setting [6]) and in assay [2] (setting [7]) were 9200 and 9170, respectively. Besides, the z-score in assay [3] is -0.39 (inactive).
For the molecule `O=C(NCCCCN1CCN(c2cccc(Cl)c2Cl)CC1)c1ccc2c(c1)Cc1ccccc1-2`, in assay [1], the remaining activity is 111% (inactive). For the same molecule, the fold change in assay [2] (setting [4]) is 0.929 (inactive); in assay [2] (setting [5]) it was 1.33. Moreover, the cell count is 8390 in assay [2] (setting [6]) and 9030 in assay [2] (setting [7]). Moreover, the z-score in assay [3] is -0.17 (inactive).
For the molecule `O=[N+]([O-])c1cc2nc(O)c(O)nc2cc1[N+](=O)[O-]`, the remaining activity in assay [1] was 103% (inactive). Further, the fold change is 0.896 (inactive) in assay [2] (setting [4]) and 1.68 in assay [2] (setting [5]). Besides, the cell count in assay [2] (setting [6]) was 8310; in assay [2] (setting [7]), 9280. In addition, in assay [3], the z-score was -0.355 (inactive).
Consider `CCCCc1nc2ccn(CC(=O)N(C)C)c(=O)c2n1Cc1ccc(-c2ccccc2-c2nn[nH]n2)cc1`, for which the remaining activity in assay [1] was 111% (inactive). Also, the results for the fold change in assay [2] (setting [4]) and in assay [2] (setting [5]) were 1.01 (inactive) and 0.927, respectively. Also, the figures for the cell count in assay [2] (setting [6]) and in assay [2] (setting [7]) were 8240 and 8192, respectively. Besides, in assay [3], the z-score is -0.18 (inactive).
For the molecule `COc1cc(N)c(Cl)cc1C(=O)OCCCN1CCCCC1`, the remaining activity in assay [1] is 102% (inactive). The fold change is 0.975 (inactive) in assay [2] (setting [4]) and 0.823 in assay [2] (setting [5]). Also, the cell count in assay [2] (setting [6]) was 9460; in assay [2] (setting [7]), 9700. For the same molecule, the z-score in assay [3] is 0.255 (inactive).
Turning to `O=C(O)c1c(Sc2ccccc2)c2cc(Cl)ccc2n1Cc1ccc(Cl)cc1`, the remaining activity in assay [1] is 122% (inactive). Further, the fold change in assay [2] (setting [4]) was 0.94 (inactive); in assay [2] (setting [5]), 1.45. Moreover, the figures for the cell count in assay [2] (setting [6]) and in assay [2] (setting [7]) were 6730 and 7160, respectively. For the same molecule, the z-score in assay [3] was 1.25 (inactive).
Take `CCOC(=O)C1CSC(Cc2ccc(OCc3ccc([N+](=O)[O-])cc3)cc2)N1` (centres undefined): the remaining activity in assay [1] is 95.4% (inactive). The results for the fold change in assay [2] (setting [4]) and in assay [2] (setting [5]) were 0.923 (inactive) and 1.54, respectively. The cell count in assay [2] (setting [6]) came to 8250; in assay [2] (setting [7]) it was 8940. Also, the z-score in assay [3] is -0.58 (inactive).
Take `COc1ccccc1C1(O)CCN(CCCn2c3ccccc3c3ccccc32)CC1`: the remaining activity in assay [1] was 91.1% (inactive). Also, the fold change in assay [2] (setting [4]) was 0.694 (active); in assay [2] (setting [5]), 1.55. Also, the cell count in assay [2] (setting [6]) turned out to be 323; in assay [2] (setting [7]), 466. Further, the z-score in assay [3] is -0.705 (inactive).
Regarding `CCCc1c(OCC(O)COc2ccc3c(=O)cc(C(=O)O)oc3c2CCC)ccc(C(C)=O)c1O` (centres undefined), the remaining activity in assay [1] is 110% (inactive). Also, the fold change in assay [2] (setting [4]) was 0.998 (inactive); in assay [2] (setting [5]) it was 0.8. For the same molecule, the cell count in assay [2] (setting [6]) turned out to be 8250; in assay [2] (setting [7]) it was 8260. The z-score in assay [3] is 3.91 (active).
For the molecule `O=S(=O)(NCCCCCCc1ccccc1)c1cccc2c(Cl)cccc12`, the remaining activity in assay [1] is 101% (inactive). Moreover, the figures for the fold change in assay [2] (setting [4]) and in assay [2] (setting [5]) were 0.934 (inactive) and 0.599, respectively. The results for the cell count in assay [2] (setting [6]) and in assay [2] (setting [7]) were 8620 and 9230, respectively. For the same molecule, the z-score in assay [3] is -1.14 (inactive).
On to `CC(=O)N(OCc1ccccc1)[C@@H]1c2cc(C#N)ccc2OC(C)(C)[C@H]1O`, for which the remaining activity in assay [1] was 105% (inactive). In addition, the fold change in assay [2] (setting [4]) is 0.887 (inactive); in assay [2] (setting [5]), 0.973. The cell count in assay [2] (setting [6]) turned out to be 8320; in assay [2] (setting [7]), 9380. The z-score in assay [3] was 0.705 (inactive).
Regarding `Cn1cccc1/C=C1\C(=O)NC(=O)c2ccccc21`, the remaining activity in assay [1] is 129% (inactive). Also, the figures for the fold change in assay [2] (setting [4]) and in assay [2] (setting [5]) were 0.918 (inactive) and 1.16, respectively. Moreover, the cell count in assay [2] (setting [6]) is 8530; in assay [2] (setting [7]), 9300. For the same molecule, the z-score in assay [3] was -0.415 (inactive).
For the molecule `N#C/C(=C\c1ccc(O)c(O)c1)C(=O)OCCc1cccs1`, the remaining activity in assay [1] is 110% (inactive). Moreover, the fold change is 0.871 (inactive) in assay [2] (setting [4]) and 1.36 in assay [2] (setting [5]). Besides, the cell count turned out to be 8430 in assay [2] (setting [6]) and 9690 in assay [2] (setting [7]). In addition, the z-score in assay [3] is -0.59 (inactive).
`c1ccc2sc(N3CCN(Cc4ccc5c(c4)OCO5)CC3)nc2c1`: the remaining activity in assay [1] is 98.7% (inactive). For the same molecule, the fold change in assay [2] (setting [4]) is 0.958 (inactive); in assay [2] (setting [5]), 0.859. Also, the results for the cell count in assay [2] (setting [6]) and in assay [2] (setting [7]) were 9100 and 9500, respectively. Moreover, in assay [3], the z-score is -0.155 (inactive).
